Where “and” joins values, the source holds several entries; their conditions need not be identical. Equal entries are not always repeated. Among all 5,500 compounds or so, about 2,000 (36%) were called active. Not shown: some 18% with an inconclusive outcome. No stated cut-off is given here; in the data, active means normalized growth mostly below about 0.91 (no sharp cut-off); inconclusive means no clear call, values can overlap the other calls; inactive means mostly above about 0.92. The list shows a part of the results.
Assay: chemical genetic growth profiling, strain panel (AID 1159580);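 further: tested at 20 µM; growth read once vehicle control cultures reached saturation at 30 °C; 1 = growth at the plate median or of vehicle wells; lower values mean less growth of the strain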
Conditions: S. cerevisiae deletion strains, growth OD

Measured: normalized growth

COc1ccc(Cc2nccc3cc(OC)c(OC)cc23)cc1OC
inactive: locus YAL021C, strain ccr4, active compounds read low 1.04 | locus YAL026C, strain drs2, active compounds read low 1 | locus YAL030W, strain snc1, active compounds read low 1 | locus YAL040C, strain CLN3, active compounds read low 0.983 | locus YBL061C, strain skt5, active compounds read low 1 | locus YBR009C, strain hhf1, active compounds read low 0.995 | locus YBR021W, strain FUR4, active compounds read low 1.01 | locus YBR023C, strain chs3, active compounds read low 1.01 | locus YBR171W, strain sec66, active compounds read low 1.01 | locus YBR229C, strain ROT2, active compounds read low 1.01 | locus YBR231C, strain swc5, active compounds read low 0.998 | locus YBR279W, strain paf1, active compounds read low 1.01 | locus YCL011C, strain gbp2, active compounds read low 1.01 | locus YCL016C, strain dcc1, active compounds read low 1.01 | locus YCL029C, strain bik1, active compounds read low 0.992 | locus YCL061C, strain MRC1 (second series), active compounds read low 1 | locus YCL061C, strain MRC1, active compounds read low 1 | locus YCL069W, strain vba3, active compounds read low 1 | locus YCR088W, strain abp1, active compounds read low 1.01 | locus YDL005C, strain med2, active compounds read low 0.994 | locus YDL035C, strain GPR1, active compounds read low 1.01 | locus YDL040C, strain nat1, active compounds read low 0.998 | locus YDL074C, strain BRE1, active compounds read low 1.02 | locus YDL101C, strain DUN1, active compounds read low 1.01 | locus YDL134C, strain PPH21, active compounds read low 1.01 | locus YDL185W, strain tfp1, active compounds read low 0.992 | locus YDL192W, strain arf1, active compounds read low 0.989 | locus YDR001C, strain nth1, active compounds read low 0.999 | locus YDR069C, strain doa4, active compounds read low 0.989 | locus YDR101C, strain arx1, active compounds read low 0.996 | locus YDR137W, strain rgp1, active compounds read low 1.03 | locus YDR150W, strain NUM1, active compounds read low 1.02 | locus YDR159W, strain sac3, active compounds read low 0.962 | locus YDR162C, strain NBP2, active compounds read low 1 | locus YDR195W, strain ref2 0.981 | locus YDR297W, strain sur2, active compounds read low 1 | locus YDR318W, strain mcm21, active compounds read low 0.976 | locus YDR334W, strain swr1, active compounds read low 1.01 | locus YDR335W, strain msn5, active compounds read low 0.999 | locus YDR363W, strain ESC2, active compounds read low 0.988 | locus YDR388W, active compounds read low 0.993 | locus YDR392W, strain spt3, active compounds read low 0.921 | locus YDR502C, strain sam2, active compounds read low 0.986 | locus YEL003W, strain gim4, active compounds read low 0.996 | locus YEL037C, strain rad23, active compounds read low 1 | locus YEL061C, strain CIN8 (second series), active compounds read low 1 | locus YEL061C, strain CIN8, active compounds read low 1.01 | locus YER002W, strain NOP16, active compounds read low 0.994 | locus YER015W, strain faa2, active compounds read low 1 | locus YER016W, strain bim1, active compounds read low 0.996 | locus YER110C, active compounds read low 0.988 | locus YER111C, strain swi4, active compounds read low 1.01 | locus YER155C, strain BEM2 (second series), active compounds read low 0.987 | locus YER155C, strain BEM2, active compounds read low 1.01 | locus YER167W, strain BCK2, active compounds read low 1.01 | locus YFR010W, strain ubp6, active compounds read low 0.998 | locus YGL078C, strain dbp3, active compounds read low 0.99 | locus YGL086W, strain mad1, active compounds read low 0.994 | locus YGL167C, strain pmr1, active compounds read low 0.998 | locus YGL173C, strain kem1, active compounds read low 0.999 | locus YGL227W, strain vid30, active compounds read low 1 | locus YGL240W, strain doc1, active compounds read low 0.967 | locus YGL248W, strain PDE1, active compounds read low 1.01 | locus YGL253W, strain hxk2, active compounds read low 1.01 | locus YGR078C, strain PAC10, active compounds read low 0.975 | locus YGR135W, strain pre9, active compounds read low 0.977 | locus YGR229C, strain SMI1, active compounds read low 0.995 and 0.994 | locus YGR252W, strain gcn5, active compounds read low 0.949 | locus YHR013C, strain ard1, active compounds read low 1.07 | locus YHR027C, strain rpn1, active compounds read low 0.998 | locus YHR030C, strain SLT2, active compounds read low 1.02 and 0.98 | locus YHR079C, strain IRE1 (second series), active compounds read low 0.985 | locus YHR079C, strain IRE1, active compounds read low 0.972 | locus YHR094C, strain hxt1, active compounds read low 0.992 | locus YHR129C, strain ARP1, active compounds read low 1.02 | locus YHR142W, strain chs7, active compounds read low 0.998 | locus YHR200W, strain rpn10, active compounds read low 0.99 | locus YIL066C, strain RNR3, active compounds read low 1.01 | locus YIL073C, strain SPO22, active compounds read low 0.957 | locus YIL125W, strain kgd1, active compounds read low 0.991 | locus YIR030C, strain dcg1, active compounds read low 0.983 | locus YJL092W, strain hpr5, active compounds read low 1 | locus YJL095W, strain BCK1 (second series), active compounds read low 1 | locus YJL095W, strain BCK1, active compounds read low 1.03 and 0.985 | locus YJL115W, strain asf1, active compounds read low 1 | locus YJL129C, strain trk1, active compounds read low 0.985 | locus YJL134W, strain LCB3, active compounds read low 1.01 | locus YJL154C, strain vps35, active compounds read low 1 | locus YJL164C, strain tpk1, active compounds read low 0.996 | locus YJL166W, strain qcr8, active compounds read low 1.01 | locus YJL168C, strain set2, active compounds read low 0.995 | locus YJL187C, strain SWE1 (second series), active compounds read low 1.01 | locus YJL187C, strain SWE1, active compounds read low 0.996 | locus YJR043C, strain POL32, active compounds read low 1.01
